A selection: hits, their analogues and other compounds. The true share with any hit is near 1.2%.
ERK AVP block – inhibitors of vasopressin-stimulated ERK signaling pathway; Potency, µM (titrated, usually from 57.5 µM), for inactives: top-dose activity, negative = inhibition, hits mostly inhibitors; HEK293-V1b, vasopressin-stimulated pERK AlphaScreen; AID 995; 0.99% of 72,000 active; also: potency is read from the fitted curve at half-maximal effect; % is scaled to controls: 0 for no effect and ±100 for the full control effect; nearly all actives have a fitted effect of over 55% in size
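HEK293 cells stably expressing V1b receptor, preincubated 30 min at 37 °C with compound, then stimulated 5 min with 25 nM vasopressin. Phospho-ERK by AlphaScreen SureFire after 5 h RT; normalized to DMSO and vasopressin; AC50 by Hill fit.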
DNA Pol III inh – DNA polymerase III holoenzyme inhibition; reconstituted DNA polymerase III holoenzyme replication, biochemical; Potency, µM (titrated, usually from 57.1 µM), for the others: at the top dose activity change, negative = inhibition; 0.25% of 71,000 active; AID 603; also: potency is read from the fitted curve at half-maximal effect; % is scaled to controls: 0 for no effect and ±100 for the full control effect
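Reconstituted *E. coli* holoenzyme (0.35 nM Pol III, 1 nM beta, 154 nM SSB, 2 nM primase) was preincubated with compound for 15 min at RT. Synthesis on 1.4 nM ssM13Gori ran 35 min, then was stopped with PicoGreen/EDTA and read as dsDNA fluorescence.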
TsaE inh – inhibitors of E. coli YjeE (TsaE) | P0AF67 | purified YjeE enzyme, qHTS inhibition assay | Potency, µM | 0.05% of 71,000 active | AID 605
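Fluorescence polarization of a BODIPY Texas Red–ADP probe (2 uM) bound to purified YjeE (10 uM) was read after 15 min room-temperature incubation with compounds. Loss of polarization marks inhibitors; ADP serves as titrated control.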
BRCT inh red – disrupts BRCA1 BRCT binding to phosphoprotein, red fluorophore readout; Potency, µM (series often up to 76.9 µM), for inactives: at the top dose activity change, negative = inhibition, usual class: inhibitors; P38398; 0.03% of 75,000 active; BRCT-phosphopeptide binding, red fluorescence polarization; also: % is scaled to controls: 0 for no effect and ±100 for the full control effect
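Fluorescence polarization: 100 nM His-tagged BRCA1 BRCT with 100 nM TAMRA-labelled phospho-BACH1 decapeptide, phosphate buffer pH 7.3 with 150 mM NaCl, DTT, 0.01% Tween 20; 12 min RT. Binding inhibition seen as FP decrease.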
BRCT inh green – inhibitors of human BRCA1 BRCT-phosphoprotein interaction (green fluorophore); P38398; 0.05% of 75,000 active; Potency, µM (top dose mostly 76.9 µM), for the others: at the top dose activity change, negative = inhibition, usual class: inhibitors; BRCA1 BRCT-phosphopeptide binding, green fluorescence polarization; AID 875;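 also: potency is read from the fitted curve at half-maximal effect; plate controls were peptide without protein for full effect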
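Compounds were incubated for 12 min at room temperature with a complex of 100 nM fluorescein-tagged pBACH1 decapeptide and 250 nM His-tagged BRCT protein. Buffer was phosphate pH 7.3 with EDTA, DTT and Tween 20. Disruption of binding lowers the polarization signal.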
The depositor's hits bear a star; i = inactive; ? = inconclusive; · = no result shown; [ ] = another dose, or the depositor's remark. Calls follow the shape of the dose curve; as a rule, active = well fitted curve in the direction sought with a large enough effect; inconclusive = small, poorly fitted or top-dose-only effect, or another doubt; inactive = no such curve, though single readings can be large; an effect the other way counts as inactive or inconclusive.

SMILES	ERK AVP block	DNA Pol III inh	TsaE inh	BRCT inh red	BRCT inh green
Cc1cc(C(=O)CSc2nncs2)c(C)n1-c1ccc2c(c1)OCO2	32µM*	0%	i	-1%	2%
COc1ccc(OCC(=O)Nc2ccc(NC(=O)c3ccco3)cc2)cc1	-13%	-4%	i	0%	1%
OC(CNc1nc2ccccc2s1)c1ccccc1 (stereo unspecified)	25µM*	1%	i	-2%	-1%
O=C(/C=C/c1ccc(OCc2ccccc2)cc1)c1cccs1	17%	·	·	-2%	-14%
CCNc1ncc2nc(-c3ccc(Cl)cc3)c(=O)n(C)c2n1	24%	0%	i	0%	-2%
Nc1nc2c(ncn2[C@@H]2O[C@H](CO)[C@@H](O)[C@H]2O)c(=O)[nH]1	-18%	·	·	0%	-1%
CC(C)(C)N1C(=O)[C@H]2[C@H]3[C@H](O)[C@H](O)C/C(=N/OCc4ccccc4)[C@H]3CC[C@@H]2C1=O	7%[11.5 µM]	·	·	2%[15.4 µM]	1%[15.4 µM]
O=C(O)CCCNc1cc(N2CCC3(CC2)OCCO3)c2noc3c2c1C(=O)c1ccccc1-3	32%	3.2µM*	i	?	-15%
COC(=O)NC(CC(C)=O)c1cccc(C)c1 (stereo unspecified)	11%[11.5 µM]	·	·	0%[15.4 µM]	0%[15.4 µM]
O=C1c2ccc(Oc3ccc4c(c3)C(=O)N(CCCCO)C4=O)cc2C(=O)N1CCCCO	20µM*	?	i	0%	-7%
COc1ccc(Nc2ccc3c(c2)=NC2(CCCCC2)[N+]=3[O-])cc1	16µM*	-9%	i	1%	2%
N#C/C(=C\c1ccc(O)c(O)c1)C(=O)NCCCCc1ccccc1	40µM*	-12%	i	-4%	0%
CC(=O)c1c(C)[nH]c(C(=O)OCCCCN2C(=O)c3ccccc3C2=O)c1C	13µM*	-6%	i	1%	-2%
CCN(CC)C(=O)Oc1ccc2c(=O)c(-c3ccc(OC)cc3)coc2c1	?	-3%	i	1%	1%
CCn1c(CSc2nnc3ccccn23)nc2cc(C(=O)O)ccc21	6%	-4%	i	-22%	1%
O=S1(=O)OC(c2ccc(O)cc2)(c2ccc(O)cc2)c2ccccc21	0%[11.5 µM]	-9%[11.4 µM]	i	2%[15.4 µM]	2%[15.4 µM]
O=C(O)/C=C/c1ccc(O)c(O)c1	-1%	·	·	-2%	2%
O=C(O)C1Nc2c(O)cccc2C2C=CCC12 (stereo unspecified)	?	3.2µM*	i	-19%	-13%
COc1ccc(N2CCN(c3nc(NCCc4ccc(OC)c(OC)c4)nc(OC)n3)CC2)cc1	16µM*	2%	i	-4%	-1%
COc1ccc(OC)c2c(C)cc(N3CCN(C(=O)c4ccc(F)cc4)CC3)nc12	32µM*	-4%	i	-2%	0%
COc1ccc(Nc2nc(C)c3ccccc3n2)cc1	?	3%	i	0%	-2%
CCOC(=O)C1CCN(CC(=O)Nc2c(C(=O)OC)[nH]c3ccccc23)CC1	-32%	4%	i	0%	-1%
CN(C)c1ccc(CNC(=O)[C@@]2(C)C=C[C@@H](Cc3ccccc3)N2C)cc1	-7%	6%	i	1%	1%
O=C(Nc1nc2c(ccc3ccccc32)s1)c1ccco1	13µM*	-7%	i	2%	-2%
CC(CCc1ccccc1)NC(=O)C1CCCN(C(=O)c2cc3sccc3n2C)C1 (stereo unspecified)	25µM*	-3%	i	0%	1%
SMILES	ERK AVP block	DNA Pol III inh	TsaE inh	BRCT inh red	BRCT inh green
CN(C)c1ccc2nc3c(C(=O)O)cc(=O)c(O)c-3oc2c1	-6%[11.5 µM]	3.2µM*	i	-2%[15.4 µM]	-2%[15.4 µM]
Cc1c(C)n(C)c2ccc(C(=O)NCc3cccs3)cc12	13µM*	0%	?	10%	7%
NC(=O)NCCC[C@H](N)C(=O)O	-8%	·	·	1%	-2%
C[C@H](O/N=C1/[C@H]2O[C@@H]2[C@@H](O)[C@H]2[C@H]1CCn1c(=O)n(-c3ccccc3)c(=O)n12)c1cn([C@H](CO)Cc2ccccc2)nn1	18%[11.5 µM]	·	·	1%[15.4 µM]	1%[15.4 µM]
CCOC(=O)Cc1csc(NC(=O)CSc2ncnc3c2cnn3-c2ccccc2Cl)n1	40µM*	0%	i	-1%	4%
CCOC(=O)c1c(N)sc(C(N)=O)c1C	13µM*	-8%	i	0%	0%
Cc1c2cc[n+](CCN3CCCCC3)cc2c(C)c2c1[nH]c1ccc(O)cc12	-2%[11.5 µM]	2.5µM*	i	0%[15.4 µM]	-5%[15.4 µM]
C[C@@]12C(=O)OC(=O)[C@@]1(C)C1CCC2O1	3.2µM*	·	·	0%	0%
Cc1cccc(N2CCN(C(=O)CCNS(=O)(=O)c3ccc4c(c3)CCC(=O)N4)CC2)c1C	25µM*	3%	i	0%	2%
C[C@@H](SCc1ccccc1)C(=O)O	0%[11.5 µM]	-2%[11.4 µM]	i	2%[15.4 µM]	-1%[15.4 µM]
O=C(Nc1cccc(S(=O)(=O)C(F)F)c1)c1ccc(Cl)c(S(=O)(=O)N2CCOCC2)c1	13µM*	4%	i	-3%	-2%
NC[C@H]1O[C@H](n2cnc3c(N)ncnc32)C[C@@H]1O	9%[11.5 µM]	-6%[11.4 µM]	i	1%[15.4 µM]	1%[15.4 µM]
CCCCc1nc2n[nH]c(N)c2c2c1CCC2	16µM*	-5%	i	-1%	2%
O=C(NCC1CCCO1)c1cc(-c2ccco2)nc2ccccc12 (stereo unspecified)	4%	32µM*	i	0%	-3%
O=C(O)CCC(=O)Nc1ccc(C(=O)OC2CCCCC2)cc1	-13%	-2%	i	0%	-4%
COc1ccc(S(=O)(=O)N2CCN(c3ccccn3)CC2)cc1OC	-15%	-10%	i	-1%	0%
COc1ccc(C(O)c2nccn2Cc2ccccc2)cc1 (stereo unspecified)	11%	-2%	i	-2%	-2%
Nc1nc(Cl)nc2c1ncn2[C@@H]1O[C@H](CO)[C@@H](O)[C@H]1O	10µM*	·	·	1%	-3%
NCCc1nc(-c2nc(C(=O)O)cs2)cs1	-20%[11.5 µM]	-3%[11.4 µM]	i	-1%[15.4 µM]	-1%[15.4 µM]
Nc1ccn([C@H]2CC[C@@H](CO)O2)c(=O)n1	25µM*	-1%	i	-3%	-4%
CCOc1cccc(OCCCCn2ccnc2)c1	-13%	0%	i	1%	-1%
O=C(OCC1OC(OC(=O)c2cc(O)c(O)c(OC(=O)c3cc(O)c(O)c(O)c3)c2)[C@@H](OC(=O)c2cc(O)c(O)c(OC(=O)c3cc(O)c(O)c(O)c3)c2)C(OC(=O)c2cc(O)c(O)c(OC(=O)c3cc(O)c(O)c(O)c3)c2)C1OC(=O)c1cc(O)c(O)c(OC(=O)c2cc(O)c(O)c(O)c2)c1)c1cc(O)c(O)c(OC(=O)c2cc(O)c(O)c(O)c2)c1 (stereo partly specified)	13µM*	·	·	55%	-2%[3.08 µM]
Nc1nnc(N2CCCCC2)s1	-3%	-13%	i	1%	-1%
N#CCCn1c(=O)c(CCc2ccccc2)nc2cnc(Nc3ccccc3)nc21	19%	-7%	i	2%	31%
Cc1cc(OCCCn2ccnc2)cc(C)c1Cl	25µM*	-4%[11.4 µM]	i	-3%	14%

Bioassay records: PubChem BioAssay, National Center for Advancing Translational Sciences (NCATS)
